Bioassay records (PubChem)
Sampled rows, rich in hits. Any-hit rate of the full collection: about 2.6%.
Cruzain inh noDet: qHTS Assay for Promiscuous and Specific Inhibitors of Cruzain (without detergent); 200,000 compounds, 2.3% hits; Potency, µM, for the others: max response, negative = inhibition, usual class: inhibitors; purified cruzain, Z-FR-AMC fluorescence, no detergent; Cruzipain (Trypanosoma cruzi), P25779; AID 1476, 2009;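 further: plate controls were enzyme without inhibitor for no effect and buffer without enzyme for full effect; nearly all actives have a fitted effect of over 40% in size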
Target sequence (P25779 123-467 limits assumed): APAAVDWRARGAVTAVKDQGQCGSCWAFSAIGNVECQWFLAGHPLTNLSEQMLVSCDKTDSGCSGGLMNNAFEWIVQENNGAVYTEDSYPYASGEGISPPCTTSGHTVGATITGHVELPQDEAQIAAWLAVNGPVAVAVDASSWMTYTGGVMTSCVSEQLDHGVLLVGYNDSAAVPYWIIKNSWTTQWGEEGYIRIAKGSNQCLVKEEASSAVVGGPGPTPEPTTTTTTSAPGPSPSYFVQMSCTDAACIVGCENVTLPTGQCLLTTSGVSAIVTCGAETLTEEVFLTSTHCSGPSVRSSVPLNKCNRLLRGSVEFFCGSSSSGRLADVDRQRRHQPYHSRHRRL
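Detergent-free condition (0.00005% Triton X-100) in acetate buffer pH 5.5 with DTT. 1.5 nM enzyme and compound were pre-mixed 15 min, then 2 uM Z-FR-AMC substrate added; reaction progress from fluorescence change between first and third reads (60 s).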
Cruzain inh Det: qHTS Assay for Promiscuous and Specific Inhibitors of Cruzain (with detergent). Potency, µM, for inactives: max response, negative = inhibition, usual class: inhibitors. 200,000 compounds, 0.43% hits. purified cruzain, Z-FR-AMC fluorescence, 0.01% Triton;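 further: plate controls were neutral wells for no effect and buffer without enzyme for full effect; nearly all actives have a fitted effect of over 40% in size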
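Purified cruzain (1.5 nM final) was preincubated with compounds for 15 min at room temperature in 100 mM sodium acetate pH 5.5, 5 mM DTT, 0.01% Triton X-100. Reaction started with 2 uM Z-FR-AMC; AMC fluorescence change over 60 s gave activity.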
The depositor's hits bear a star. The call rests on the fitted dose curve; in most records, active means well fitted curve in the direction sought with a large enough effect; inconclusive means small, poorly fitted or top-dose-only effect, or another doubt; inactive means no such curve, though single readings can be large; an effect the other way counts as inactive or inconclusive. Potency means the concentration at half of the fitted maximal effect.

`CCN(CC)CCOC(=O)c1ccc(NC(=O)c2nn(-c3ccc(C)cc3)c(=O)c3c2c2ccccc2n3C)cc1` gave Cruzain inh noDet 4% and Cruzain inh Det -20%.
CC1CCN(S(=O)(=O)c2ccc3nc(Nc4ccc(C#N)cc4)ccc3c2)CC1 was read as Cruzain inh noDet 32µM* and Cruzain inh Det -6%.
`COc1cc(NS(=O)(=O)c2ccc(NC(=O)c3ccc(Cl)cc3Cl)cc2)nc(OC)n1` gave Cruzain inh noDet 14% and Cruzain inh Det -10%.
Screening Cc1ccc(CN(C(=O)COc2cccc([N+](=O)[O-])c2)c2ccccn2)cc1 returned Cruzain inh noDet -10% and Cruzain inh Det -2%.
Screening O=C(Nc1ccc(OCc2ccccc2)cc1)c1cccc([N+](=O)[O-])c1 returned Cruzain inh noDet -30% and Cruzain inh Det -2%.
`O=C(/C=C/c1ccc(Cl)c([N+](=O)[O-])c1)Nc1ccc(NC(=O)c2ccco2)cc1` gave Cruzain inh noDet inconclusive and Cruzain inh Det 3%.
Screening C=CCNC(=O)c1ccc2nc(-c3ccccc3)c(-c3ccccc3)nc2c1 returned Cruzain inh noDet 8% and Cruzain inh Det -1%.
Screening O=C1OC(/C=C/c2ccccc2)=NC/1=C/C=C/c1ccccc1 returned Cruzain inh noDet inconclusive and Cruzain inh Det 5µM*.
For C[C@@H](NC(=O)/C(C#N)=C/c1ccc(O)c(O)c1)c1ccccc1 the results were Cruzain inh noDet 7% and Cruzain inh Det -5%.
CC(C)n1c(=O)c2c(O)cc(=O)oc2c2ccccc21 was read as Cruzain inh noDet 25µM* and Cruzain inh Det 1%.
For N#C/C(C(=O)NCCc1ccccc1)=C1/N=C(NC(=O)c2cccs2)c2ccccc21 the results were Cruzain inh noDet 4µM* and Cruzain inh Det -6%.
O=C(Nc1ccc(Cl)cc1F)c1ccc(COc2c(F)c(F)c(F)c(F)c2F)o1 was read as Cruzain inh noDet inconclusive and Cruzain inh Det 20µM*.
N#CC1(Cc2ccccc2)c2ccccc2C=CN1C(=O)c1ccccc1 (stereo not given) was read as Cruzain inh noDet -27% and Cruzain inh Det -5%.
For Cc1ccccc1CCNC(=O)c1ccc2c(c1)c(C)c(C)n2Cc1ccccc1 the results were Cruzain inh noDet 20µM* and Cruzain inh Det 3%.
`COc1ccc(CNC(=O)CN2C(=O)CSc3ccc(S(=O)(=O)N4CCOCC4)cc32)c(OC)c1` gave Cruzain inh noDet 5% and Cruzain inh Det 0%.
`CCn1c2ccccc2c2cc(NC(=O)C3CCN(S(=O)(=O)c4cccs4)CC3)ccc21` gave Cruzain inh noDet inconclusive and Cruzain inh Det 2%.
COC(=O)c1ccc(CNC(=O)c2ccc(COc3ccccc3)cc2)cc1 was read as Cruzain inh noDet 10µM* and Cruzain inh Det -2%.
Screening Ic1ccc2c(c1)N(c1ccccc1)c1cc(Nc3ccc4nc5ccc(I)cc5[n+](-c5ccccc5)c4c3)ccc1N2 returned Cruzain inh noDet 3.2µM* and Cruzain inh Det -2%.
`N#Cc1ccccc1Cn1c(=O)n(-c2cccc(C(F)(F)F)c2)c(=O)c2sccc21` gave Cruzain inh noDet -11% and Cruzain inh Det -6%.
Screening CC(C)(C)OC(=O)N[C@@H](Cc1ccccc1)c1nnc(S(=O)(=O)Cc2ccccc2)o1 returned Cruzain inh noDet 32µM* and Cruzain inh Det 16µM*.
Screening O=C(/C=C/c1cccs1)N1CCOCC1 returned Cruzain inh noDet 6.3µM* and Cruzain inh Det -6%.
Screening CCc1nnc(NS(=O)(=O)c2ccc(NC(=S)NC(=O)c3ccccc3)cc2)s1 returned Cruzain inh noDet -2% and Cruzain inh Det -12%.
For COc1ccc(NS(=O)(=O)c2cc([N+](=O)[O-])ccc2N/N=C\c2c(C)[nH]c3ccccc23)cc1 the results were Cruzain inh noDet inconclusive and Cruzain inh Det 2%.
Screening O=C(Nc1ccc(F)cc1)c1ccc(COc2ccccc2)cc1 returned Cruzain inh noDet 13µM* and Cruzain inh Det -1%.
Cc1c(OCc2ccc([N+](=O)[O-])cc2)ccc2c3c(c(=O)oc12)CCC3 was read as Cruzain inh noDet -19% and Cruzain inh Det -1%.
O=C(O)CCC(=O)Nc1nc(-c2ccccc2)cs1 was read as Cruzain inh noDet -10% and Cruzain inh Det 2%.
For Cc1ccc(NC(=O)Cn2cc(S(=O)(=O)N3CCN(c4ccccc4F)CC3)c3ccccc3c2=O)cc1F the results were Cruzain inh noDet 7.9µM* and Cruzain inh Det -2%.
Cc1ccc(CSc2nnc([C@@H](N)C(C)C)o2)cc1 was read as Cruzain inh noDet 1% and Cruzain inh Det -1%.
For CCCNC(=O)c1ccc2nc(-c3ccccc3)c(-c3ccccc3)nc2c1 the results were Cruzain inh noDet inconclusive and Cruzain inh Det -9%.
`O=C(Nc1nc2cc(Cl)ccc2s1)C1CCCN(S(=O)(=O)c2cccc3cccnc23)C1` (stereo not given) gave Cruzain inh noDet 25µM* and Cruzain inh Det -8%.
COc1ccc(OC)c(C2CC(=O)Nc3c2c(=O)n(C)c2ncnn32)c1 (stereo not given) was read as Cruzain inh noDet -4% and Cruzain inh Det -2%.
Cc1sc2ncnc(SCC(=O)c3cccs3)c2c1C was read as Cruzain inh noDet inconclusive and Cruzain inh Det 2%.
CC(C)c1ccc(NC(=O)Nc2cc3sccc3n2C)cc1 was read as Cruzain inh noDet 7.9µM* and Cruzain inh Det -9%.
Cc1ccc(-c2nc3ccccc3o2)cc1NC(=S)NC(=O)/C=C/c1ccco1 was read as Cruzain inh noDet inconclusive and Cruzain inh Det -2%.
COc1ccc(Cl)cc1NC(=O)Cn1cc2c(n1)CCC(C)C2 (stereo not given) was read as Cruzain inh noDet -11% and Cruzain inh Det -10%.
`O=C(CSCn1nnc2c(=O)[nH]c(Cc3ccc(F)cc3)nc21)Nc1cccc(C(F)(F)F)c1` gave Cruzain inh noDet 9% and Cruzain inh Det -4%.
For COc1ccc(-c2cc(C)no2)cc1S(=O)(=O)N1CC(C)Oc2ccccc21 (stereo not given) the results were Cruzain inh noDet 6% and Cruzain inh Det 3%.
Screening Cc1ccc(C)c(S(=O)(=O)c2cn(Cc3ccccc3)c3cc(F)c(F)cc3c2=O)c1 returned Cruzain inh noDet 25µM* and Cruzain inh Det -5%.
COC(=O)c1ccc(Cl)c(-c2ccc(/C=N/NC(=O)Nc3ccccc3)o2)c1 was read as Cruzain inh noDet inconclusive and Cruzain inh Det -7%.
Screening Cc1cc(NS(=O)(=O)c2ccc(NC(=O)Cc3cccs3)cc2)no1 returned Cruzain inh noDet 2% and Cruzain inh Det 0%.
Screening CCOC(=O)[C@H](CCc1ccccc1)N[C@@H](C)C(=O)N1[C@H](C(=O)O)C[C@H]2CCC[C@@H]21 returned Cruzain inh noDet -10% and Cruzain inh Det -3%.
Screening COc1ccc(Cl)cc1C(=O)NNC(=S)NC(=O)c1cc(-c2ccc(Cl)cc2)nc2ccccc12 returned Cruzain inh noDet 3.2µM* and Cruzain inh Det 0%.
`CCOC(=O)N1CCN(Cc2ccccn2)CC1` gave Cruzain inh noDet -4% and Cruzain inh Det -1%.
For Cn1c(=O)c2c(nc(NCCNc3nc4c(c(=O)n(C)c(=O)n4C)n3C)n2C)n(C)c1=O the results were Cruzain inh noDet 3% and Cruzain inh Det -2%.
